This passage reports outcome and AC50 results from PubChem BioAssay (EPA / NIEHS).

Activity calls are given as the source filed them. The calls were made as follows: active = hit-call score of the fitted dose curve at least 0.9, where 1 is the maximum; inactive = score below 0.9.

The assay in a line: CCTE_Shafer_MEA_dev_per_burst_interspike_interval: CCTE's Neural Network Formation Assay for Burst Interspike Interval, Shafer Lab (AID 2284044).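 Also: mean spike spacing inside bursts as AUC over recordings on days 5 7 9 12.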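 As to AC50: potency for a decrease of within-burst interspike interval below DMSO level.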 How it is done:
CCTE_Shafer_MEA_dev assay is conducted using Axion Biosystems 48 well microelectrode array (MEA) plates and Maestro recording system. Each well of the MEA plate contains a grid of 16 microelectrodes embedded in the culture surface. Electrically active cells, such as neurons, can be cultured over the electrodes, and electrical activity in these cells can be recorded extracellularly. The spontaneous firing of neurons is captured from each electrode on a microsecond timescale providing both temporally and spatially precise data. […] The CCTE_Shafer_MEA_dev assay uses primary cultures of rat cortical neurons. Recordings are made on days post-plating 5, 7, 9 and 12. As these cultures mature over time, neural networks develop functional activity and form cohesive networks in which electrical activity can be highly coordinated. CCTE_Shafer_MEA_dev_per_burst_interspike_interval is 1 of 19 assay components of the CCTE_Shafer_MEA_dev assay. It measures the average time interval between spikes (action potential firings) within a single-electrode burst (temporally-clustered group of spikes) during a recording in a microelectrode array (MEA) using Axion Biosystems Maestro 768 channel amplifier with the AxIS adaptive spike detector. The mean inter-spike interval within bursts is averaged across the actively bursting electrodes to report a well-mean value. To collapse across multiple recordings made on days post-plating 5, 7, 9 and 12, the trapezoidal area-under-the-curve of the component is calculated.Data from the assay component CCTE_Shafer_MEA_dev_per_burst_interspike_interval was analyzed into 1 assay endpoint. This assay endpoint, CCTE_Shafer_MEA_dev_per_burst_interspike_interval, was analyzed in the negative analysis fitting direction relative to DMSO as the negative control and baseline of activity. Using a type of functional reporter, gain or loss-of-signal activity can be used to understand electrical activity.
On the day prior to culture, each well was coated thoroughly with 150 uL of 0.05% polyethyleneimine (PEI, Sigma Cat P3143) in 50 mM HEPES (Sigma Cat H7523) at a pH of 8. The plate was incubated at 37C for one hour. PEI was rinsed out with 500 uL of sterile water three times. Plates were stored at 4C until the day of culture. This culture was plated at a seeding density of 1.5 x 10^5 cells/well on a 48-well MEA plate, prepared as described above. Cells were administered via a 25 uL media/laminin ([…]; Sigma Cat L2020-1MG) drop directly onto the microelectrode array, as adding the cells with the laminin results in better attachment than pre-coating with laminin. After 2 hours, an additional 475 uL of cortical media was added and the cells returned to the incubator. Exposure starts at day 0 of plating and is continued over twelve days of network development until the experiment is terminated. Cells are fed with fresh medium on DIV 5 and 9, following the recordings on those days. The entire volume of media in the well is exchanged and any vehicle or compound treatment is renewed. Complete details are found in OP-NHEERL/ISTD/SBB/TJS/2015-03-r0 (available on request, email shafer.tim@epa.gov). Measurement of the electrical activity is non-invasive, and recordings can be made from the same plate over multiple different days of the culture. In cortical neurons, this allows for the measurement of extracellular action potentials over the period during which networks form in the MEA plate.
On to `CNC(=O)CSP(=O)(OC)OC`, for which the result was inactive.
`NC(=O)c1ccc(N)nc1`: the AC50 was 8.19 µM (active).
Turning to `C=CC(F)(C(F)(F)F)C(F)(F)C(F)(F)F` (stereo not given), the call was inactive.
`Cc1cc(C(F)(C(F)(F)F)C(F)(F)F)ccc1NC(=O)c1cccc(I)c1C(=O)NC(C)(C)CS(C)(=O)=O`: the molecule was called inactive.
The same measure, in the same setting: for `FC(F)OCC(F)(F)C(F)(F)F` the value was “inactive”; for `Cc1ccccc1OP(=O)(Oc1ccccc1C)Oc1ccccc1C`, “inactive”.
With `OC(Cc1ccccc1Cl)(Cn1[nH]cnc1=S)C1(Cl)CC1` (stereo not given), the AC50 is 11.2 µM (active).
On to `CS(=O)(=O)c1ccc(C(=O)C2C(=O)CCCC2=O)c(Cl)c1COCC(F)(F)F`, for which the result was inactive.
The same measure, in the same setting: for `C=CCOC(F)(C(F)(F)F)C(F)(F)F` the value was “inactive”.
Same read-out and setting: for `O=S(=O)(F)C(F)(F)C(F)(F)C(F)(F)C(F)(F)F` the value was “inactive”.
The same measure, in the same setting: for `CC1(C)[C@H](C(=O)O[C@H](C#N)c2cccc(Oc3ccccc3)c2)[C@@H]1/C=C(\Cl)C(F)(F)F` the value was “inactive”; for `CC(C)[C@@H](Nc1ccc(C(F)(F)F)cc1Cl)C(=O)OC(C#N)c1cccc(Oc2ccccc2)c1` (stereo not given in full), “inactive”.
With `CC(F)(F)CC(F)(F)F`, the molecule was classed as inactive.
For `CCOCn1c(-c2ccc(Cl)cc2)c(C#N)c(Br)c1C(F)(F)F`, the AC50 was 1.61 µM (active).
`CC(=O)C(F)(F)C(F)(F)F`: the molecule was called inactive.
